Screening results (PubChem BioAssay)
Calb FLC – affects C. albicans growth with fluconazole; AID 1979; hit rate 0.57% among 300,000; growth inhibition, % (test concentration not listed); C. albicans CaCi-2 (fluconazole-resistant clinical isolate) + fluconazole, Alamar Blue growth, 48 h;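 active = growth inhibition above about 58% in most replicates, limit read from the data, passing the limit was not always enough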;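 also: all wells also contain fluconazole at 8 µg/ml as a sub-toxic cotreatment; 0% = median of DMSO wells and 100% = median of geldanamycin control wells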
Beta apoptosis – beta cell apoptosis inhibition; INS-1E cytokine-induced death, ATP luminescence, 48 h; percent of positive-control rescue, neutral wells zero; protection from apoptosis, % (no concentration beside the values); hit rate 0.8% among 300,000; AID 435005;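 active = Every replicate reaches about 75%, or at least half do and their mean reaches it too, limit read from the data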;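 also: 0% = cytokine-treated negative control wells and 100% = positive control rescue; higher means more ATP so stronger rescue from cytokine killing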
Mdm2 MdmX PPI – human Mdm2/MdmX binding inhibition | SaOS-2 split-luciferase Mdm2/MdmX complementation, luminescence | AID 485346 | O15151+Q00987 | inhibition, % at 8 µM | hit rate 3% among 330,000;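 active = inhibition of at least 50% at 8 µM in the primary screen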
Target sequence (O15151 whole entry, looked up): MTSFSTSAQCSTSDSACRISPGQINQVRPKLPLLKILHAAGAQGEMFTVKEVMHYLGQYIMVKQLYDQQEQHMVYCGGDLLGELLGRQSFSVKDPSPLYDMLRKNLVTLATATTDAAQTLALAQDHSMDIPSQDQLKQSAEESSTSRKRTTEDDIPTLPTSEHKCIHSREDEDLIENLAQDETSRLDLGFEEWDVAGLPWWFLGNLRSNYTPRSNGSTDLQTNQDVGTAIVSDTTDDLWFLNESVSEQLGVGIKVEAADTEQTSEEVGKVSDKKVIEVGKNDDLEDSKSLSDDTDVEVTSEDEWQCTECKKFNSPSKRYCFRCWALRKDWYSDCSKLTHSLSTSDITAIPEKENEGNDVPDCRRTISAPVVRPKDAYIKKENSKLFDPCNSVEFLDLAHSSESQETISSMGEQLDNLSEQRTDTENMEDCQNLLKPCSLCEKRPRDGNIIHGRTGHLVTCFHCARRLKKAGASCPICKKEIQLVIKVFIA
Target sequence (Q00987 whole entry, looked up): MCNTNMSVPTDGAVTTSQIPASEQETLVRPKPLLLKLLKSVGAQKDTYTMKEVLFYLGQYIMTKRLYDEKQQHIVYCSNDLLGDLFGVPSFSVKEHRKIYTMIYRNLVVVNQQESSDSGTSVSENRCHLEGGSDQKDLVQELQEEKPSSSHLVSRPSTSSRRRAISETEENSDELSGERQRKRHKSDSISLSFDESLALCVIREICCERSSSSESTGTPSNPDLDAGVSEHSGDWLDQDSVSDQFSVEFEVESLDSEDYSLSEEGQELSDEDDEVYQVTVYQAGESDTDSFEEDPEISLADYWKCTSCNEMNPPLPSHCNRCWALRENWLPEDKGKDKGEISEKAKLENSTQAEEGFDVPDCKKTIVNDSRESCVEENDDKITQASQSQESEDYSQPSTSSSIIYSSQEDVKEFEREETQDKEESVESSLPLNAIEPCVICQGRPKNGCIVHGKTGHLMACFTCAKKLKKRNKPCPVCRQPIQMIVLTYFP
CSC inhib – blocks cancer stem cells; cancer stem cell-like cells viability, luminescence; inhibition, % at 7.5 µM; hit rate 1.1% among 300,000; in the data active = inhibition above about 75%; tested in HMLE shEcad cells
MPTP inh – blocks calcium-induced mitochondrial swelling | isolated mouse mitochondria, Ca2+ swelling absorbance, 30 min | inhibition, % at 10 µM | hit rate 1.4% among 360,000;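 active = inhibition of 50% or more, scaled per plate between neutral and stimulator controls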;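 also: 0% = DMSO wells given calcium and 100% = 1 mM EGTA wells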
Mdm2-MdmX conf – human Mdm2/MdmX binding inhibition, confirmed | shares compounds with Mdm2 MdmX PPI | hit rate 55% among 10,000 | inhibition, % at 8 µM | luminescent assay | AID 489028; in the data active = inhibition above about 40%
FLuc counter – inhibits full-length luciferase, flagging false Mdm2/MdmX hits | shares compounds with Mdm2 MdmX PPI | SaOS-2 full-length luciferase counterscreen, luminescence | inhibition, % at 8 µM | hit rate 77% among 6,200 | AID 504607;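 active = mean inhibition at 8 µM reaching about 37%, which flags the compound as non-specific, limit read from the data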;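 also: p53-null SaOS-2 cells with luciferase driven by a doxycycline-inducible promoter; compound on cells about two nights before reading with doxycycline added after day one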
An asterisk follows results filed as active; ? = inconclusive; / = no result given. In the library only some 4.8% were active in any assay of this set; here they are far more common.

SMILES	Calb FLC	Beta apoptosis	Mdm2 MdmX PPI	CSC inhib	MPTP inh	Mdm2-MdmX conf	FLuc counter
CN(CC(=O)Nc1ccccc1Cl)C(=O)COC(=O)Cc1ccc(F)cc1	-1	-6	8	5	0	/	/
CN1CCN(c2ccccc2NC(=O)c2ccc(-c3ccccc3)cc2)CC1	2	11	16	25	46	/	/
CCN(c1ccccc1)S(=O)(=O)c1cccc(C(=O)OCC(=O)Nc2ccc(NC(C)=O)cc2)c1	/	-5	-3	-4	0	/	/
Brc1nc(-c2ccccc2)nc(-c2ccccc2)c1Br	0	-5	79*	51	-1	18	/
C/C(=N\NC(=O)c1cc2ccccc2cc1O)c1ccccn1	100*	99*	53*	-9	2	54*	24
CN(Cc1ccccc1C#N)S(=O)(=O)c1cccs1	7	/	-2	-6	2	/	/
COc1ccc(-c2c(C)nn3c(N4CCN(Cc5ccccc5)CC4)cc(C)nc23)cc1OC	3	7	50*	26	-1	9	/
Cc1cccc(CCN2C(Nc3ccccc3)=NC[C@@H]2CC(C)C)c1	/	-2	48	25	2	/	/
O=C(NCc1ccc(Cl)cc1)Nc1ccc(F)cc1	-36	-8	7	4	5	/	/
O=c1c2ccccc2nc2sc(Nc3cccc(Cl)c3)nn12	/	12	73*	-9	0	-21	/
CCN1C(=O)Nc2cccc3cccc1c23	2	-10	84*	4	1	62*	57*
COC(=O)C[C@@H]1C=C[C@@H](NS(=O)(=O)c2ccccc2OC)[C@@H](CO)O1	/	/	/	/	-1	/	/
CC(=O)Nc1ccc(/C=C/c2noc(-c3ccccc3O)n2)cc1	-4	3	-38	1	1	/	/
COc1ccc(-n2c(NC(=O)c3ccco3)c(C#N)c3nc4ccccc4nc32)cc1	31	-5	0	0	3	/	/
CCCCCNc1ncnc2c(C)[nH]nc12	/	/	/	/	1	/	/
COc1ccc2[nH]c3c(c2c1)CCN1C(=O)C(CC(=O)NCC24CC5CC(CC(C5)C2)C4)C[C@H](C(=O)N2CCOCC2)[C@@]31CCC1CCCC1 (stereo partly drawn)	/	/	77*	/	-4	68*	43*
Oc1ccc(/C=N/Nc2ccc(C(F)(F)F)cn2)c(O)c1	100*	73	64*	102*	2	36	56*
O=C(CN(Cc1ccccc1)S(=O)(=O)c1ccc(F)cc1)NCc1cccnc1	-2	-6	15	-11	0	/	/
COc1ccccc1NC(=O)CN1CCN(CC(=O)Nc2ccc(Cl)c(C(F)(F)F)c2)CC1	/	/	/	/	3	/	/
COc1ccc(CNC(=O)c2nc(S(=O)(=O)Cc3ccccc3)ncc2Cl)cc1	-11	15	77*	-8	0	94*	1
Cc1ccc(NC(=O)C2(C)CCCN(C(C)C)C2)cc1C (stereo not drawn)	/	/	/	/	0	/	/
O=C(Nc1ccc2c(c1)CCCN2C(=O)c1ccco1)c1cc([N+](=O)[O-])ccc1Cl	1	6	82*	-17	0	82*	68*
Cc1ccc(S(=O)(=O)NC(=O)NC2=NC(C)(C)N(c3ccc(Cl)c(Cl)c3)C(N)=N2)cc1	/	/	/	/	0	/	/
Cc1ccc(C)c(NC(=S)NC(NC(=O)Cc2cccc3ccccc23)C(Cl)(Cl)Cl)c1 (stereo not drawn)	-4	76*	99*	?	20	99*	2
O=C(c1cccc(S(=O)(=O)N2CCc3ccccc32)c1)N1CCOCC1	/	3	14	5	0	/	/
COC(=O)c1cn(C(=O)c2cc(Br)ccc2Cl)c2ccccc12	5	2	16	-9	-1	/	/
COc1ccc(S(=O)(=O)Nc2ccc3cn[nH]c3c2)cc1C	-8	-2	14	/	0	/	/
CC(=O)c1c(N2CCN(C(=O)c3ccco3)CC2)nc(=S)n(-c2ccccc2)c1C	9	-1	3	-7	-1	/	/
